# Experimental data as given in PubChem BioAssay AID1159580 (chemical genetic matrix, 2015).
# The whole screen tested about 5,500 compounds, of which about 2,000 (36%) were called active. Inconclusive results (about 18%) are left out. This is one part of the list. Unmarked numbers belong to inactive results. Rule as the data show it: active = normalized growth mostly below about 0.91 (no sharp cut-off); inconclusive = no clear call, values can overlap the other calls; inactive = mostly above about 0.92.
# Assay: chemical genetic growth profiling, strain panel (AID 1159580);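 also: tested at 20 µM; growth read once vehicle control cultures reached saturation at 30 °C; 1 = growth at the plate median or of vehicle wells; lower values mean less growth of the strain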
# Conditions: S. cerevisiae deletion strains, growth OD
structure (smiles),measurement,setting,value
COC1C(O)C(O[C@H]2CC[C@]3(C=O)C4C(CC[C@]3(O)C2)[C@@]2(O)CC[C@H](C3=CC(=O)OC3)[C@@]2(C)C[C@H]4OC(C)=O)OC(C)C1OC(C)=O (some centres undefined),normalized growth,"locus YAL021C, strain ccr4, active compounds read low",0.977
same,normalized growth,"locus YAL026C, strain drs2, active compounds read low",1.02
same,normalized growth,"locus YAL030W, strain snc1, active compounds read low",0.977
same,normalized growth,"locus YBL061C, strain skt5, active compounds read low",1.02
same,normalized growth,"locus YBR009C, strain hhf1, active compounds read low",0.973
same,normalized growth,"locus YBR021W, strain FUR4, active compounds read low",1.02
same,normalized growth,"locus YBR023C, strain chs3, active compounds read low",1.01
same,normalized growth,"locus YBR171W, strain sec66, active compounds read low",1.04
same,normalized growth,"locus YBR229C, strain ROT2, active compounds read low",1.02
same,normalized growth,"locus YBR231C, strain swc5, active compounds read low",1
same,normalized growth,"locus YBR279W, strain paf1, active compounds read low",1.01
same,normalized growth,"locus YCL011C, strain gbp2, active compounds read low",1
same,normalized growth,"locus YCL016C, strain dcc1, active compounds read low",1
same,normalized growth,"locus YCL029C, strain bik1, active compounds read low",1.05
same,normalized growth,"locus YCL069W, strain vba3, active compounds read low",1.01
same,normalized growth,"locus YCR088W, strain abp1, active compounds read low",1.02
same,normalized growth,"locus YDL005C, strain med2, active compounds read low",1.01
same,normalized growth,"locus YDL035C, strain GPR1, active compounds read low",1.03
same,normalized growth,"locus YDL040C, strain nat1, active compounds read low",1.03
same,normalized growth,"locus YDL074C, strain BRE1, active compounds read low",1.04
same,normalized growth,"locus YDL101C, strain DUN1, active compounds read low",1.02
same,normalized growth,"locus YDL134C, strain PPH21, active compounds read low",1.03
same,normalized growth,"locus YDL185W, strain tfp1, active compounds read low",1.01
same,normalized growth,"locus YDL192W, strain arf1, active compounds read low",1.03
same,normalized growth,"locus YDR001C, strain nth1, active compounds read low",1.02
same,normalized growth,"locus YDR069C, strain doa4, active compounds read low",0.951
same,normalized growth,"locus YDR101C, strain arx1, active compounds read low",1.04
same,normalized growth,"locus YDR137W, strain rgp1, active compounds read low",1.04
same,normalized growth,"locus YDR159W, strain sac3, active compounds read low",0.966
same,normalized growth,"locus YDR162C, strain NBP2, active compounds read low",1.06
same,normalized growth,"locus YDR195W, strain ref2",1.01
same,normalized growth,"locus YDR297W, strain sur2, active compounds read low",0.956
same,normalized growth,"locus YDR318W, strain mcm21, active compounds read low",1.03
same,normalized growth,"locus YDR334W, strain swr1, active compounds read low",1.02
same,normalized growth,"locus YDR335W, strain msn5, active compounds read low",0.982
same,normalized growth,"locus YDR388W, active compounds read low",1.07
same,normalized growth,"locus YDR392W, strain spt3, active compounds read low",1.04
same,normalized growth,"locus YDR502C, strain sam2, active compounds read low",1.03
same,normalized growth,"locus YEL003W, strain gim4, active compounds read low",1.02
same,normalized growth,"locus YEL037C, strain rad23, active compounds read low",1.01
same,normalized growth,"locus YEL061C, strain CIN8 (second series), active compounds read low",1.02
same,normalized growth,"locus YER015W, strain faa2, active compounds read low",1
same,normalized growth,"locus YER016W, strain bim1, active compounds read low",1.01
same,normalized growth,"locus YER110C, active compounds read low",1.09
same,normalized growth,"locus YER111C, strain swi4, active compounds read low",1.02
same,normalized growth,"locus YER155C, strain BEM2 (second series), active compounds read low",1.04
same,normalized growth,"locus YER155C, strain BEM2, active compounds read low",1.03
same,normalized growth,"locus YER167W, strain BCK2, active compounds read low",1.03
same,normalized growth,"locus YFR010W, strain ubp6, active compounds read low",1.04
same,normalized growth,"locus YGL078C, strain dbp3, active compounds read low",1.03
same,normalized growth,"locus YGL167C, strain pmr1, active compounds read low",1.02
same,normalized growth,"locus YGL173C, strain kem1, active compounds read low",1.03
same,normalized growth,"locus YGL227W, strain vid30, active compounds read low",1.02
same,normalized growth,"locus YGL240W, strain doc1, active compounds read low",0.973
same,normalized growth,"locus YGL248W, strain PDE1, active compounds read low",1.04
same,normalized growth,"locus YGL253W, strain hxk2, active compounds read low",0.984
same,normalized growth,"locus YGR135W, strain pre9, active compounds read low",1.03
same,normalized growth,"locus YGR252W, strain gcn5, active compounds read low",1.22
same,normalized growth,"locus YHR013C, strain ard1, active compounds read low",1.01
same,normalized growth,"locus YHR027C, strain rpn1, active compounds read low",0.996
same,normalized growth,"locus YHR079C, strain IRE1 (second series), active compounds read low",1.01
same,normalized growth,"locus YHR094C, strain hxt1, active compounds read low",1.11 [resistant] (active)
same,normalized growth,"locus YHR129C, strain ARP1, active compounds read low",1.03
same,normalized growth,"locus YHR142W, strain chs7, active compounds read low",1.03
same,normalized growth,"locus YHR200W, strain rpn10, active compounds read low",1.04
same,normalized growth,"locus YIL066C, strain RNR3, active compounds read low",1.04
same,normalized growth,"locus YIL073C, strain SPO22, active compounds read low",1.1
same,normalized growth,"locus YIL125W, strain kgd1, active compounds read low",0.996
same,normalized growth,"locus YIR030C, strain dcg1, active compounds read low",1.01
same,normalized growth,"locus YJL092W, strain hpr5, active compounds read low",1.02
same,normalized growth,"locus YJL095W, strain BCK1 (second series), active compounds read low",0.974
same,normalized growth,"locus YJL095W, strain BCK1, active compounds read low",1.07
same,normalized growth,"locus YJL115W, strain asf1, active compounds read low",1.01
same,normalized growth,"locus YJL129C, strain trk1, active compounds read low",1.04
same,normalized growth,"locus YJL134W, strain LCB3, active compounds read low",1.01
same,normalized growth,"locus YJL154C, strain vps35, active compounds read low",1.01
same,normalized growth,"locus YJL164C, strain tpk1, active compounds read low",1.02
same,normalized growth,"locus YJL166W, strain qcr8, active compounds read low",0.991
same,normalized growth,"locus YJL168C, strain set2, active compounds read low",1.03
same,normalized growth,"locus YJL187C, strain SWE1 (second series), active compounds read low",1.03
same,normalized growth,"locus YJR043C, strain POL32, active compounds read low",1.02
same,normalized growth,"locus YJR075W, strain HOC1, active compounds read low",1.01
same,normalized growth,"locus YKL009W, strain mrt4, active compounds read low",0.959
same,normalized growth,"locus YKL068W, active compounds read low",1.1 [resistant] (active)
same,normalized growth,"locus YKL085W, strain MDH1 (second series), active compounds read low",1.1 [resistant] (active)
same,normalized growth,"locus YKL085W, strain MDH1, active compounds read low",1.1 [resistant] (active)
same,normalized growth,"locus YKL160W, strain elf1, active compounds read low",1.02
same,normalized growth,"locus YKR001C, strain vps1, active compounds read low",1.02
same,normalized growth,"locus YKR026C, strain gcn3, active compounds read low",1.02
same,normalized growth,"locus YKR091W, strain srl3, active compounds read low",1.02
same,normalized growth,"locus YLL001W, strain dnm1, active compounds read low",1.02
same,normalized growth,"locus YLL026W, active compounds read low",1
same,normalized growth,"locus YLL041C, strain sdh2, active compounds read low",0.985
same,normalized growth,"locus YLR027C, strain aat2, active compounds read low",0.979
same,normalized growth,"locus YLR039C, strain RIC1, active compounds read low",1.1
same,normalized growth,"locus YLR058C, strain SHM2, active compounds read low",1.02
same,normalized growth,"locus YLR102C, strain apc9, active compounds read low",1.17 [resistant] (active)
same,normalized growth,"locus YLR221C, strain rsa3, active compounds read low",0.988
same,normalized growth,"locus YLR258W, strain gsy2, active compounds read low",0.973
same,normalized growth,"locus YLR262C, strain YPT6 (second series), active compounds read low",1.05
same,normalized growth,"locus YLR268W, strain sec22, active compounds read low",1.03
same,normalized growth,"locus YLR320W, strain mms22, active compounds read low",1.02
same,normalized growth,"locus YLR342W, strain FKS1, active compounds read low",1.01
same,normalized growth,"locus YLR357W, strain rsc2, active compounds read low",1.03
same,normalized growth,"locus YLR370C, strain arc18, active compounds read low",0.98
same,normalized growth,"locus YLR371W, strain rom2, active compounds read low",1.16 [resistant] (active)
same,normalized growth,"locus YLR384C, strain iki3, active compounds read low",0.987
same,normalized growth,"locus YLR418C, strain cdc73, active compounds read low",1.02
same,normalized growth,"locus YML016C, strain PPZ1, active compounds read low",1.02
same,normalized growth,"locus YML032C, strain rad52, active compounds read low",1.03
same,normalized growth,"locus YML120C, strain ndi1, active compounds read low",0.969
same,normalized growth,"locus YML124C, strain tub3, active compounds read low",1.02
same,normalized growth,"locus YMR058W, strain fet3, active compounds read low",1.02
same,normalized growth,"locus YMR078C, strain ctf18, active compounds read low",1.07
same,normalized growth,"locus YMR125W, strain sto1, active compounds read low",1.02
same,normalized growth,"locus YMR129W, active compounds read low",0.978
same,normalized growth,"locus YMR205C, strain PFK2, active compounds read low",0.986
same,normalized growth,"locus YMR223W, strain ubp8, active compounds read low",1.01
same,normalized growth,"locus YMR231W, strain pep5, active compounds read low",1.02
same,normalized growth,"locus YMR263W, strain SAP30, active compounds read low",1.04
same,normalized growth,"locus YMR307W, strain GAS1, active compounds read low",1.07
same,normalized growth,"locus YNL067W, strain RPL9B, active compounds read low",1.02
same,normalized growth,"locus YNL071W, strain lat1, active compounds read low",1.03
same,normalized growth,"locus YNL209W, strain ssb2, active compounds read low",0.994
same,normalized growth,"locus YNL233W, strain BNI4, active compounds read low",1.04
same,normalized growth,"locus YNL248C, strain rpa49, active compounds read low",1.01
same,normalized growth,"locus YNL250W, strain rad50, active compounds read low",1.04
same,normalized growth,"locus YNL271C, strain bni1, active compounds read low",1.02
same,normalized growth,"locus YNL298W, strain CLA4, active compounds read low",1.07
same,normalized growth,"locus YNL307C, strain MCK1, active compounds read low",1.12 [resistant] (active)
same,normalized growth,"locus YNL322C, strain KRE1 (second series), active compounds read low",1.02
same,normalized growth,"locus YNR049C, strain mso1, active compounds read low",0.972
same,normalized growth,"locus YNR052C, strain pop2, active compounds read low",1.13 [resistant] (active)
same,normalized growth,"locus YOL012C, strain htz1",1.05
same,normalized growth,"locus YOL147C, strain pex11, active compounds read low",1.02
same,normalized growth,"locus YOR001W, strain rrp6, active compounds read low",0.97
same,normalized growth,"locus YOR061W, strain CKA2, active compounds read low",1.04
same,normalized growth,"locus YOR069W, strain VPS5, active compounds read low",1.02
same,normalized growth,"locus YOR070C, strain gyp1, active compounds read low",0.989
same,normalized growth,"locus YOR080W, strain dia2, active compounds read low",1.01
same,normalized growth,"locus YOR083W, strain WHI5, active compounds read low",1.03
same,normalized growth,"locus YOR106W, strain vam3, active compounds read low",1.01
same,normalized growth,"locus YOR136W, strain idh2, active compounds read low",1.03
same,normalized growth,"locus YOR144C, strain elg1, active compounds read low",1.03
same,normalized growth,"locus YOR184W, strain ser1, active compounds read low",1.05
same,normalized growth,"locus YOR265W, strain rbl2, active compounds read low",0.993
same,normalized growth,"locus YOR270C, strain vph1, active compounds read low",1.04
same,normalized growth,"locus YOR290C, strain snf2, active compounds read low",1.03
same,normalized growth,"locus YOR316C, strain cot1, active compounds read low",1.08
same,normalized growth,"locus YPL051W, strain arl3, active compounds read low",1.02
same,normalized growth,"locus YPL078C, strain atp4, active compounds read low",1.01
same,normalized growth,"locus YPL106C, strain sse1, active compounds read low",1.05
same,normalized growth,"locus YPL240C, strain hsp82, active compounds read low",1.01
same,normalized growth,"locus YPL241C, strain CIN2, active compounds read low",1.01
same,normalized growth,"locus YPR119W, strain clb2, active compounds read low",1.11 [resistant] (active)
same,normalized growth,"locus YPR141C, strain kar3, active compounds read low",0.98
same,normalized growth,"locus YPR163C, strain tif3, active compounds read low",1.03
same,normalized growth,"locus YPR167C, strain met16, active compounds read low",1.02
same,normalized growth,"strain wtn01, active compounds read low",1.02
